In ChEMBL document CHEMBL2218924, “A broad activity screen in support of a chemogenomic map for kinase signalling research and drug discovery” (Biochem J, 2013):

target: T1, Serine/threonine-protein kinase Chk1 (Homo sapiens) (UniProt O14757); settings: at 1 µM
T1 sequence (whole entry): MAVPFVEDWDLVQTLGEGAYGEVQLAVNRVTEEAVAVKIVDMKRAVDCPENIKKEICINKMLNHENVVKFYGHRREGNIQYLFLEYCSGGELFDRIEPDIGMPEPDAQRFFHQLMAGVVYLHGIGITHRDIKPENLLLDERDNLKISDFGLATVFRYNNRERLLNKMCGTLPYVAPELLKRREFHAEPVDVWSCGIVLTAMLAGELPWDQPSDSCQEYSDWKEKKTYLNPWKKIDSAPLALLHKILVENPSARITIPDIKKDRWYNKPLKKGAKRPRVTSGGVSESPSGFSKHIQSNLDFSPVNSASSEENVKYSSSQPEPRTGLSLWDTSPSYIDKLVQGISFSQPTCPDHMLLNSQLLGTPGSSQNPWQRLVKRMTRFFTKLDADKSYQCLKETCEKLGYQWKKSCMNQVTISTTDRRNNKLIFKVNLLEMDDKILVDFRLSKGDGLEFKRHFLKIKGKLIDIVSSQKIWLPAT

SMILES | residual activity [%]
COc1ccc2c(c[n+](C)c3c4cc5c(cc4ccc23)OCO5)c1OC | 86
COC(=O)[C@@]1(O)C[C@H]2O[C@]1(C)n1c3ccccc3c3c4c(c5c6ccccc6n2c5c31)C(=O)NC4 | 1
COc1cc2ncnc(Nc3ccc(OCc4ccccc4)cc3)c2cc1OC | 101
COc1ccc2c(c1)/C(=C/c1cnc[nH]1)C(=O)N2 | 77
CCn1cnc2c(Nc3cccc(Cl)c3)nc(N[C@@H]3CCCC[C@@H]3N)nc21 | 83
O=C1Nc2ccc3ncsc3c2/C1=C/c1c[nH]cn1 | 35
O=c1[nH]c2ccccc2n1C1CCN(Cc2ccc(-c3nc4cc5[nH]cnc5cc4nc3-c3ccccc3)cc2)CC1 | 102
C[S+]([O-])c1ccc(-c2nc(-c3ccc(F)cc3)c(-c3ccncc3)[nH]2)cc1 (stereo unspecified) | 104
O=[N+]([O-])/C=C/c1ccc2c(c1)OCO2 | 85
CC(C)[C@H](CO)Nc1nc(Nc2cccc(Cl)c2)c2ncn(C(C)C)c2n1 | 99
O=C1NC(=O)c2c1c1c3ccccc3n3c1c1c2c2ccccc2n1C1CCC3O1 | 25
CC(C)(C)c1cc(C=C(C#N)C#N)cc(Br)c1O | 105
COc1cc(OC)c(/C=C2\C(=O)Nc3ccccc32)c(OC)c1 | 88
c1cc(-c2cnn3cc(-c4ccc(OCCN5CCCCC5)cc4)cnc23)ccn1 | 101

target: T1, Serine/threonine-protein kinase Chk1 (Homo sapiens); settings: at 10 µM

SMILES | residual activity [%]
COc1ccc2c(c[n+](C)c3c4cc5c(cc4ccc23)OCO5)c1OC | 99
COC(=O)[C@@]1(O)C[C@H]2O[C@]1(C)n1c3ccccc3c3c4c(c5c6ccccc6n2c5c31)C(=O)NC4 | -1
COc1cc2ncnc(Nc3ccc(OCc4ccccc4)cc3)c2cc1OC | 87
COc1ccc2c(c1)/C(=C/c1cnc[nH]1)C(=O)N2 | 30
CCn1cnc2c(Nc3cccc(Cl)c3)nc(N[C@@H]3CCCC[C@@H]3N)nc21 | 28
O=C1Nc2ccc3ncsc3c2/C1=C/c1c[nH]cn1 | 8
O=c1[nH]c2ccccc2n1C1CCN(Cc2ccc(-c3nc4cc5[nH]cnc5cc4nc3-c3ccccc3)cc2)CC1 | 88
C[S+]([O-])c1ccc(-c2nc(-c3ccc(F)cc3)c(-c3ccncc3)[nH]2)cc1 (stereo unspecified) | 97
O=[N+]([O-])/C=C/c1ccc2c(c1)OCO2 | 101
CC(C)[C@H](CO)Nc1nc(Nc2cccc(Cl)c2)c2ncn(C(C)C)c2n1 | 86
O=C1NC(=O)c2c1c1c3ccccc3n3c1c1c2c2ccccc2n1C1CCC3O1 | 20
CC(C)(C)c1cc(C=C(C#N)C#N)cc(Br)c1O | 105
COc1cc(OC)c(/C=C2\C(=O)Nc3ccccc32)c(OC)c1 | 81
c1cc(-c2cnn3cc(-c4ccc(OCCN5CCCCC5)cc4)cnc23)ccn1 | 87

target: Serine/threonine-protein kinase Chk2 (Homo sapiens) (UniProt O96017); settings: at 1 µM
Sequence (O96017 whole entry): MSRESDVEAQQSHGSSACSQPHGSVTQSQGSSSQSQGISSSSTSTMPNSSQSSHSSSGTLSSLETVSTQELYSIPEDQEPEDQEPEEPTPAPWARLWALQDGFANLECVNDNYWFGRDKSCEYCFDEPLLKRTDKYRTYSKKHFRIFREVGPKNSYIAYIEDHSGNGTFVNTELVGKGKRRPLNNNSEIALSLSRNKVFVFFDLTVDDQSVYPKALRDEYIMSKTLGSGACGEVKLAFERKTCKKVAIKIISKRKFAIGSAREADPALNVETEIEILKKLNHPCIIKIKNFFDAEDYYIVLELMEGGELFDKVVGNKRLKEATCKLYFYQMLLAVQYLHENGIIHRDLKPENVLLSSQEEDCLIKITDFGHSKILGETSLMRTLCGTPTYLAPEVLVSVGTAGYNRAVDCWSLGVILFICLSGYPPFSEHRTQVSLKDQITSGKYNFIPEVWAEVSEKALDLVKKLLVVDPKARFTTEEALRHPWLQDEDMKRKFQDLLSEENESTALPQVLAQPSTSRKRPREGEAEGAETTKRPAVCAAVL

SMILES | residual activity [%]
COc1ccc2c(c[n+](C)c3c4cc5c(cc4ccc23)OCO5)c1OC | 73
COC(=O)[C@@]1(O)C[C@H]2O[C@]1(C)n1c3ccccc3c3c4c(c5c6ccccc6n2c5c31)C(=O)NC4 | 3
N/C(=N\[N+](=O)[O-])N/N=C\c1ccc(-c2cccc([N+](=O)[O-])c2)o1 | 91
COc1cc2ncnc(Nc3ccc(OCc4ccccc4)cc3)c2cc1OC | 8
COc1ccc2c(c1)/C(=C/c1cnc[nH]1)C(=O)N2 | 67
CCn1cnc2c(Nc3cccc(Cl)c3)nc(N[C@@H]3CCCC[C@@H]3N)nc21 | 59
O=C1Nc2ccc3ncsc3c2/C1=C/c1c[nH]cn1 | 50
O=c1[nH]c2ccccc2n1C1CCN(Cc2ccc(-c3nc4cc5[nH]cnc5cc4nc3-c3ccccc3)cc2)CC1 | 95
C[S+]([O-])c1ccc(-c2nc(-c3ccc(F)cc3)c(-c3ccncc3)[nH]2)cc1 (stereo unspecified) | 90
O=[N+]([O-])/C=C/c1ccc2c(c1)OCO2 | 85
CC(C)[C@H](CO)Nc1nc(Nc2cccc(Cl)c2)c2ncn(C(C)C)c2n1 | 96
O=C1NC(=O)c2c1c1c3ccccc3n3c1c1c2c2ccccc2n1C1CCC3O1 | 26
CC(C)(C)c1cc(C=C(C#N)C#N)cc(Br)c1O | 96
COc1cc(OC)c(/C=C2\C(=O)Nc3ccccc32)c(OC)c1 | 89

target: Serine/threonine-protein kinase Chk2 (Homo sapiens) (UniProt O96017); settings: at 10 µM

SMILES | residual activity [%]
COc1ccc2c(c[n+](C)c3c4cc5c(cc4ccc23)OCO5)c1OC | 90
COC(=O)[C@@]1(O)C[C@H]2O[C@]1(C)n1c3ccccc3c3c4c(c5c6ccccc6n2c5c31)C(=O)NC4 | 1
N/C(=N\[N+](=O)[O-])N/N=C\c1ccc(-c2cccc([N+](=O)[O-])c2)o1 | 75
COc1cc2ncnc(Nc3ccc(OCc4ccccc4)cc3)c2cc1OC | 3
COc1ccc2c(c1)/C(=C/c1cnc[nH]1)C(=O)N2 | 25
CCn1cnc2c(Nc3cccc(Cl)c3)nc(N[C@@H]3CCCC[C@@H]3N)nc21 | 12
O=C1Nc2ccc3ncsc3c2/C1=C/c1c[nH]cn1 | 15
O=c1[nH]c2ccccc2n1C1CCN(Cc2ccc(-c3nc4cc5[nH]cnc5cc4nc3-c3ccccc3)cc2)CC1 | 87
C[S+]([O-])c1ccc(-c2nc(-c3ccc(F)cc3)c(-c3ccncc3)[nH]2)cc1 (stereo unspecified) | 90
O=[N+]([O-])/C=C/c1ccc2c(c1)OCO2 | 85
CC(C)[C@H](CO)Nc1nc(Nc2cccc(Cl)c2)c2ncn(C(C)C)c2n1 | 38
O=C1NC(=O)c2c1c1c3ccccc3n3c1c1c2c2ccccc2n1C1CCC3O1 | 24
CC(C)(C)c1cc(C=C(C#N)C#N)cc(Br)c1O | 99
COc1cc(OC)c(/C=C2\C(=O)Nc3ccccc32)c(OC)c1 | 78
